# Assay results published in PubChem BioAssay (Tox21).
# The source made the active and inactive calls. Entries that show only a call come without a potency. Calls come from the whole dose curve; as a rule, active = well fitted cell-killing curve with a large enough effect in the repeat runs; inconclusive = weak or mixed curves, or effect the other way; inactive = flat fitted curve, though single readings scatter.
# Assay: qHTS assay to identify small molecule HDAC inhibitors - cell viability counter screen (AID 1259365); note: nearly all actives have a fitted effect of over 50% in size
# Conditions: HCT-116 viability, CellTiter-Glo ATP luminescence, 2 h; series mostly up to 92.4 µM
# Description: U.S. Tox21 Program National Center for Advancing Translational Sciences [NCATS] NIH Chemical Genomics Center [NCGC] U.S. Environmental Protection Agency [EPA] National Institutes of Environmental Health Sciences [NIEHS] National Toxicology Program [NTP] U.S. Food and Drug Administration [FDA] Tox21 Assay Overview: Histone deacetylases (HDACs) are a group of epigenetic enzymes that regulate gene expression by histone deacetylation. HDACs are capable of introducing epigenetic modifications and such aberrations contribute to the onset and progression of several human diseases, thus making HDACs a popular therapeutic target. For identifying endogenous class I/II HDAC inhibitors a homogenous, luminogenic HDAC I/II cell based assay was used to measure the relative activity of class I and II HDACs from cells. Wild type HCT-116 cells were used to screen Tox21 compound libraries for identifying class I/II HDAC inhibitors.
# Tox21 Assay Protocol Summary: HCT-116 cells were dispensed at 1,500 per well in 5uL of culture medium into white solid bottom 1536-well plates (Greiner Bio-One, Monroe, NC) using a Multidrop Combi (Thermo Scientific, Waltham, MA) dispenser. The assay plates were incubated at 37 C and 5% CO2 for an overnight, and then 23nL of compounds dissolved in DMSO and positive control were transferred using a Pintool station (Wako, San Diego, CA). The assay plates were incubated at 37C and 5% CO2 for 2hr. After compound treatment, 4uL of CellTiter-Glo reagent (Promega Corporation, Madison, WI) was added to each well of the assay plates using Flying Reagent Dispenser (FRD, Aurora Discovery, San Diego, CA) and incubated the assay plates at room temperature for 30min. The luminescence signal was quantified using a ViewLux plate reader (Perkin Elmer, Shelton, CT).
# Potency is the fitted concentration of half-maximal effect.
SMILES,Potency,"activity change, negative = cytotoxicity"
O=C(O)c1cc(O)c2c(c1)C(=O)c1cccc(O)c1C2=O,inactive,–
NNC(=O)c1cccc(C(=O)NN)c1,inactive,–
CCCN(CCC)c1c([N+](=O)[O-])cc(C(F)(F)F)c(N)c1[N+](=O)[O-],60.9 µM (active),–
COC(=O)C1=C(C)NC(C)=C(C(=O)OCC(C)C)C1c1ccccc1[N+](=O)[O-] (stereo not given),inactive,–
CCN(C(=O)c1cc(C)cc(OC[C@H](C)Nc2ccncc2)c1)C(C)C,inactive,–
C/C(=C(/OCCOc1ccc(Cl)cc1)c1ccc(Cl)cc1Cl)n1ccnc1,inactive,–
CCCCCCCCCOC(=O)c1ccc(O)cc1,inactive,–
CC(=O)OCC(C)OC(C)=O (stereo not given),inactive,–
Cc1ccc(O)c(C(C)(C)C)c1,inactive,–
Clc1ccc2n[nH]nc2c1,inactive,–
CN(C)c1ccc(SC#N)cc1,inactive,–
Oc1ccc(C2(c3ccc(O)cc3)CC3CC2C2CCCC32)cc1 (stereo not given),inactive,–
CCCCCCCCCCC=O,inactive,–
CCCCCCC[N+](CC)(CC)CCCCc1ccc(Cl)cc1,inactive,–
COc1cccc(N)c1,inactive,–
Cc1oc(-c2ccccc2)nc1CCC(=O)c1ccc(CC2SC(=O)NC2=O)cc1 (stereo not given),inactive,–
NNc1nc(-c2ccc([N+](=O)[O-])cc2)cs1,inactive,–
CCCCCCCCCCCCCCCS(=O)(=O)Oc1ccccc1,inactive,–
N=C1N=C(N)c2ccccc21,inactive,–
O=C(c1ccc(F)cc1)C1CCN(CCn2c(=O)[nH]c3ccccc3c2=O)CC1,inactive,–

SMILES,Potency,"activity change, negative = cytotoxicity"
Cc1cccc(CN2CCN(C(c3ccccc3)c3ccc(Cl)cc3)CC2)c1 (stereo not given),inactive,–
CCCC(=O)OC[C@@H](OC(=O)CCC)[C@@H](OC(=O)CCC)[C@H](Cn1c2nc(=O)[nH]c(=O)c-2nc2cc(C)c(C)cc21)OC(=O)CCC,inactive,–
N#CSc1ccc(N)c([N+](=O)[O-])c1,inactive,–
Cc1nc(-c2ccc3c(c2)CCN(CCC2CCC(NC(=O)/C=C/c4ccc(F)cc4)CC2)CC3)no1 (stereo not given),inactive,–
Fc1ccc(C(c2ccc(F)cc2)N2CCN(C/C=C/c3ccccc3)CC2)cc1,inactive,–
c1ccc(CSCc2ccccc2)cc1,inactive,–
COc1cc(-c2nc(NC(=O)c3cc4cc(C)cc(C)c4n3CC(=O)O)sc2CCC2CCCCC2)c(OC)cc1Cl,25 µM (active),–
Cc1onc(-c2ccccc2Cl)c1C(=O)N[C@@H]1C(=O)N2[C@@H]1SC(C)(C)[C@@H]2C(=O)O,inactive,–
CCCCCCCCCCCCc1ccc(O)cc1,inactive,–
CCCCCCCCCCCC[N+](C)(C)CCCCCCCCCCCC,54.5 µM (active),–
CCCCCCCC/C=C\CCCCCCCCOCCO,inactive,–
O=C(c1ccc(O)cc1O)c1ccc(O)cc1O,inactive,–
CCCCCCCC[P+](CCCCCCCC)(CCCCCCCC)CCCCCCCC,34.2 µM (active),–
Cc1c(C)c2c(c(C)c1OC(=O)CCC(=O)O)CC[C@@](C)(CCC[C@H](C)CCC[C@H](C)CCCC(C)C)O2,inactive,–
CCCC/C=C/CCCCO,inactive,–
Cc1c(C)c2c(c(C)c1O)CCC(C)(COc1ccc(CC3SC(=O)NC3=O)cc1)O2 (stereo not given),inactive,–
O=c1[nH]cnc2nc[nH]c12,inactive,–
N/C(=N\N=C\c1ccc(Cl)cc1)N/N=C/c1ccc(Cl)cc1,inactive,–
CC(NN)c1ccccc1 (stereo not given),–,0.995% [at 19 µM] (inactive)
O=[N+]([O-])c1cc(Cl)c(Cl)c(Cl)c1Cl,inactive,–
